# Hit rate of the full screen: of about 1,300 compounds, about 1,100 (85%) were called active. Rule as the data show it: active = inhibition above about 48%; inactive = the rest. So high a share suggests a set chosen from earlier hits. A selection follows.
# Experiment: NALP3 inhibitors retested in yeast, confirmation, luminescence, single concentration (AID 435006)
# Conditions: yeast expressing human NALP3, luminescence; at 10 µM; stronger effect = higher value
row,Compound,inhibition
1,C[C@]12CCC3C(CC[C@H]4C[C@@H](O)CC[C@]34C)C1CC[C@@H]2O (stereo partly specified),57.9% (active)
2,C[C@]12CCC3C(CC[C@H]4C[C@@H](O)CC[C@]34C)C1C[C@@H](O)[C@H]2O (stereo partly specified),53% (active)
3,Cc1cc2ccccn2c1C(C[N+](=O)[O-])c1c(F)cccc1Cl (stereo unspecified),72.8% (active)
4,Cc1ccc(-c2nc3ccccc3c(=O)n2-c2ccc(Br)cn2)cc1,73.3% (active)
5,CCCCCCCCCCCCn1ccc(=N)cc1,82.9% (active)
6,O=C1/C(=C\c2ccc3c(c2)OCO3)N2CCC1CC2,59.5% (active)

# — PubChem BioAssay AID435006 (Sanford-Burnham Center for Chemical Genomics, 2010)
